CHX counter – affects cycloheximide protein synthesis inhibition readout, counter-screen. cell reporter, cycloheximide protein synthesis inhibition counterscreen. 300,000 tested, 12% active. max response, %; in the data active = max response mostly above about 13%, no sharp cut-off; inactive = mostly below about 14%; note: read at 38.3 µM for the half of the compounds with a filed dose; 0% is about no effect
LmPK inh – blocks Leishmania mexicana pyruvate kinase activity; purified LmPK, Kinase-Glo ATP luminescence, 1 h; Q27686; Potency, µM (titrated, usually from 57.5 µM), inactives show top-dose activity change, negative = inhibition, most hits filed as inhibitors; AID 1721; 290,000 tested, 0.37% active; note: potency is the fitted concentration of half-maximal effect; % is set by controls: 0 for no effect and ±100 for the full control effect
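Purified LmPK (0.1 nM) converted ADP (0.1 mM) to ATP with PEP (0.5 mM) in imidazole buffer pH 7.2 with KCl and MgCl2, 1 h at room temperature. ATP was read by Kinase-Glo luminescence; data normalized to uninhibited and no-enzyme controls.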
Sm TGR block – blocks Schistosoma mansoni thioredoxin glutathione reductase. AID 485364. purified TGR, DTNB reduction, TNB absorbance 405 nm. Q962Y6. 360,000 tested, 3% active. Potency, µM (top dose mostly 114 µM), inactives show at the top dose activity change, negative = inhibition, actives largely listed as inhibitors; note: potency is the fitted concentration of half-maximal effect; % is set by controls: 0 for no effect and ±100 for the full control effect; nearly all actives have a fitted effect of over 60% in size
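First, TGR (20 nM dispensed) and NADPH were mixed with compound. Second, a 15 min room-temperature incubation followed. Third, further NADPH and then DTNB were added to start the reaction. Finally, TNB absorbance was monitored kinetically.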
Shiga inhibitor – Shiga toxin inhibition; Vero cells, Shiga toxin protein synthesis inhibition reporter; inhibition, % at 38.7 µM; 290,000 tested, 9.2% active; AID 2315; in the data active = inhibition mostly above about 28%, no sharp cut-off; inactive = mostly below about 43%; note: 0% is about no effect
FBPA Giardia inh – Giardia lamblia aldolase inhibition | A8B2U2 | purified Giardia FBPA | Potency, µM (highest dose often 59.6 µM), inactives show top-dose activity, negative = inhibition, usual class: inhibitors | 290,000 tested, 0.71% active; note: potency is the fitted concentration of half-maximal effect; % is set by controls: 0 for no effect and ±100 for the full control effect; nearly all actives have a fitted effect of over 55% in size
Target sequence (A8B2U2 whole entry, looked up): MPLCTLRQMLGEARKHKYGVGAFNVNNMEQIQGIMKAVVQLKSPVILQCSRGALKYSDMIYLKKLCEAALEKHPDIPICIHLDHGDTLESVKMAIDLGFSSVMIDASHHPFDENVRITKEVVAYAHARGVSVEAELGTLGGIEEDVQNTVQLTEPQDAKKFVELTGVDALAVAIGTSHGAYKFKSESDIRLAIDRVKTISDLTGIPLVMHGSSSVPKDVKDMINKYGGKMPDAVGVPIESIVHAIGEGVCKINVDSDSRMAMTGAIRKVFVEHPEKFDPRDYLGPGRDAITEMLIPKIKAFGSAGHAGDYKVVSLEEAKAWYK
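Giardia FBPA (40 nM reagent) was preincubated 10 min at RT with compound (up to 57.5 uM final), then substrate plus GAPDH/TPI/NAD/arsenate coupling system with diaphorase/resazurin was added; resorufin fluorescence (525/598 nm) was read after 20 min.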
Tb PYK inh – T. brucei pyruvate kinase inhibition; Q57TT1; TbPYK enzyme, Kinase-Glo Plus ATP luminescence, 45 min; Potency, µM (titrated, usually from 76.8 µM), for inactives: top-dose activity, negative = inhibition, most hits filed as inhibitors; 410,000 tested, 0.12% active; note: potency is the fitted concentration of half-maximal effect; % is set by controls: 0 for no effect and ±100 for the full control effect; nearly all actives have a fitted effect of over 50% in size
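Activity of T. brucei pyruvate kinase was followed by Kinase-Glo Plus luminescence after the enzyme reacted 45 min at room temperature with 130 uM ADP (final) and substrate. Test compounds were added before ADP at multiple concentrations.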
Active calls of the source: *; [ ] = remark or other dose. Shown is part of a subset that was picked to be rich in hits. Unless noted, calls come from the whole dose curve; as a rule, active = well fitted curve in the direction sought with a large enough effect; inconclusive = small, poorly fitted or top-dose-only effect, or another doubt; inactive = no such curve, though single readings can be large; an effect the other way counts as inactive or inconclusive.

Screening COc1ccccc1NC(=O)C1=C(C)Nc2c(C(=O)Nc3cccc(C)c3)cnn2C1c1ccccc1Cl (configuration not stated) returned Sm TGR block 11% and Tb PYK inh 7%.
Screening COc1cccc2cc(C(=O)CS(=O)(=O)c3ccc(C(C)(C)C)cc3)c(=O)oc12 returned CHX counter -1, LmPK inh -13%, Sm TGR block inconclusive, Shiga inhibitor -13 and Tb PYK inh 0%.
`CC(C)(C)C(=O)Nc1ccc(C(=O)NNC(=O)c2ccccc2)cc1` gave CHX counter 31*, LmPK inh 0%, Sm TGR block -4%, Shiga inhibitor 78*, FBPA Giardia inh 5% and Tb PYK inh 2%.
For O=C(O)CSc1nc2ccc(C(=O)c3ccccc3)cc2[nH]1 the results were CHX counter -4, LmPK inh -5%, Sm TGR block 1%, Shiga inhibitor -2, FBPA Giardia inh -11% and Tb PYK inh 1%.
For O=C(Cn1ncc(N2CCOCC2)c(Br)c1=O)c1ccc(Cl)cc1 the results were CHX counter 35*, LmPK inh 2%, Shiga inhibitor 80*, FBPA Giardia inh 1% and Tb PYK inh 1%.
CCOC(=O)c1cccc(NS(=O)(=O)c2ccc3[nH]c4c(c3c2)CCCC4)c1 was read as Sm TGR block 2% and Tb PYK inh 2%.
O=C(Nc1ccc(S(=O)(=O)N2CCCCC2c2cccnc2)cc1)c1ccc(F)cc1 (configuration not stated) was read as Sm TGR block 2% and Tb PYK inh 3%.
`COc1ccccc1C(=O)Nc1nnc(CCc2ccccc2)s1` gave CHX counter 8, LmPK inh -4%, Sm TGR block -25%, Shiga inhibitor 16, FBPA Giardia inh -7% and Tb PYK inh 2%.
Screening Cc1cc(N2CCCC2)nc(SCC(=O)c2ccccc2)n1 returned CHX counter 6, LmPK inh 0%, Sm TGR block 6%, Shiga inhibitor -20, FBPA Giardia inh 4% and Tb PYK inh -12%.
COCCCN=C(c1ccco1)n1c(=S)nc(-c2ccco2)n(CCCOC)c1=S was read as CHX counter 28*, LmPK inh 0%, Sm TGR block 20µM*, Shiga inhibitor 62*, FBPA Giardia inh inconclusive and Tb PYK inh -12%.
Screening Cc1cccc(CC(=O)NCCc2csc(-c3ccc(C(F)(F)F)cc3)n2)c1 returned Sm TGR block 3% and Tb PYK inh 2%.
For O=C(Nc1ccc2c(c1)OCO2)c1ccccc1 the results were CHX counter 53*, LmPK inh 3%, Sm TGR block 2%, Shiga inhibitor 87*, FBPA Giardia inh 2% and Tb PYK inh 0%.
`COC(=O)c1cc(-c2c(C)nn(-c3ccccc3)c2C)n[nH]1` gave CHX counter 26*, LmPK inh -7%, Sm TGR block 2%, Shiga inhibitor 58*, FBPA Giardia inh 1% and Tb PYK inh 3%.
For COCCn1c(=O)c(-c2cccs2)nc2cnc(Oc3ccc(OC)cc3)nc21 the results were FBPA Giardia inh inconclusive and Tb PYK inh -2%.
`O=C(N/N=C/c1cc([N+](=O)[O-])ccc1O)C12CC3CC(CC(C3)C1)C2` gave CHX counter 25*, LmPK inh 12%, Sm TGR block 0%, Shiga inhibitor 20, FBPA Giardia inh 9% and Tb PYK inh -1%.
CC1CC(NC(=O)c2c(O)nc3sccn3c2=O)CC(C)(C)C1 (configuration not stated) was read as Sm TGR block -3% and Tb PYK inh -2%.
`Cc1ccc(C(=O)C[n+]2ccccc2)cc1` gave CHX counter 25*, LmPK inh -2%, Sm TGR block 1%, Shiga inhibitor 36*, FBPA Giardia inh -1% and Tb PYK inh -12%.
Screening CCOc1ccc2nc(NC(=O)CSc3nnnn3C3CCCCC3)sc2c1 returned CHX counter 30*, LmPK inh -5%, Sm TGR block -36%, Shiga inhibitor 50*, FBPA Giardia inh -3% and Tb PYK inh -5%.
`CN(C)c1nc2sc3c(c2c(=O)n1C)CC(C)(C)OC3` gave CHX counter 11*, LmPK inh -10%, Sm TGR block -13%, Shiga inhibitor 44*, FBPA Giardia inh -3% and Tb PYK inh 0%.
For Cn1ccnc1SCC(=O)Nc1ccc([N+](=O)[O-])cn1 the results were CHX counter -3, LmPK inh 3%, Sm TGR block -3%, Shiga inhibitor -7, FBPA Giardia inh -9% and Tb PYK inh 1%.
Screening COc1cccc(-n2c(Cn3nc(C(F)(F)F)cc3C)n[nH]c2=S)c1 returned CHX counter -3, LmPK inh -6%, Sm TGR block 15%, Shiga inhibitor -3, FBPA Giardia inh -13% and Tb PYK inh 4µM*.
For Cc1ccc(-c2nc3ncccc3o2)cc1NC(=O)COc1ccc(C(C)C)cc1 the results were Sm TGR block -14% and Tb PYK inh -4%.
For Cc1cc2c(cc1NC(=O)c1ccccc1C)n(C)c(=O)c(=O)n2C the results were Sm TGR block -2% and Tb PYK inh -3%.
Screening O=C(CCC(=O)c1cccs1)NNC(=O)c1ccccc1O returned Sm TGR block 11µM* and Tb PYK inh -10%.
For COc1ccc(NC(=O)N2CCCCCC2)cc1 the results were CHX counter 21*, LmPK inh -2%, Sm TGR block 13%, Shiga inhibitor 50*, FBPA Giardia inh 2% and Tb PYK inh 3%.
For COc1ccc(OCc2cc(C(=O)N(C)Cc3nnc(C)o3)no2)c(Cl)c1 the results were CHX counter 29*, LmPK inh 1%, Sm TGR block -20%, Shiga inhibitor 111*, FBPA Giardia inh -2% and Tb PYK inh 5%.
`CCOC(=O)N1CCN(CC(=O)Nc2nccs2)CC1` gave Tb PYK inh -9%.
Cn1nnnc1SCC1=C(C(=O)O)N2C(=O)C(NC(=O)Cn3nc(C(F)F)cc3C3CC3)C2SC1 (configuration not stated) was read as CHX counter -2, LmPK inh 2%, Sm TGR block 3.5µM*, Shiga inhibitor 33, FBPA Giardia inh inconclusive and Tb PYK inh -3%.
